Compound activity (PubChem BioAssay)
Many of the other results were omitted from the sample, so hits are more common in it than they were.
ST2 IL33 inh – blocks human ST2 binding to IL-33 | AID 1259354 | hit rate 2.3% among 78,000 | AlphaLISA ST2-Fc/biotin-IL-33 interaction, 1 h | inhibition, % for hits at 17 µM; in the data active = inhibition above about 30%
Target sequence (Q01638 whole entry, looked up): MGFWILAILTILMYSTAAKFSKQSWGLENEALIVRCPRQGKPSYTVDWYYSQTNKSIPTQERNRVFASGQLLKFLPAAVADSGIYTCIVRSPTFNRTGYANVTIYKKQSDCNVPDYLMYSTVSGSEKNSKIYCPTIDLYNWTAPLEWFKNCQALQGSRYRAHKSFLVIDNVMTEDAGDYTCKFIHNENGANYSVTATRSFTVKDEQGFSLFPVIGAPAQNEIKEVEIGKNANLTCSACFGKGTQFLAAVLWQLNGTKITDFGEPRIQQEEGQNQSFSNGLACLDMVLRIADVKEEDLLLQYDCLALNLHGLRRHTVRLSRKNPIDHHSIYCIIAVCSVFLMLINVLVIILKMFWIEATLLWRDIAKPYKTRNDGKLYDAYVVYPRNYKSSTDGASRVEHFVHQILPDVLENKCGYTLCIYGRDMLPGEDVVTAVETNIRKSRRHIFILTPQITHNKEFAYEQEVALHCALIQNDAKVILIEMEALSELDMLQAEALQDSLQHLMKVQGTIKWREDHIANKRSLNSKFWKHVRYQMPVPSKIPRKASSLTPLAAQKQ
Numbers stand for hits; . = inactive; ! = repeats disagree.

SMILES	ST2 IL33 inh
Cc1ccc(/C=c2\sc3nc(-c4ccc(OC(C)C)cc4)nn3c2=O)o1	.
COc1ccc(-n2nc3c(c2NC(=O)c2ccc(Br)o2)CSC3)cc1	.
CN1C[C@@H](NC(=O)CC(C)(C)CC(=O)O)C[C@H]1c1nc(-c2ccc(F)cc2)no1	30%
COc1ccc(OCc2ccccc2F)c(/C=C2\C(=O)NN(c3ccccc3)C2=O)c1	35%
O=[N+]([O-])c1ccc(N2CCOCC2)cc1NCCCO	.
COc1ccc(OC)c(NC(=O)c2ccccc2Br)c1	.
NC(=O)Cn1c(=O)n(CC2CCC(C(=O)NCc3ccco3)CC2)c(=O)c2sccc21 (configuration not stated)	.
COc1cc2c(cc1OC)C(C[C@H]1CN(C(=O)C3CCCC3)CC[C@H]1CC(=O)O)=NCC2	.
COc1ccc(N(C(=O)c2ccc(F)cc2)C2C=CS(=O)(=O)C2)c(OC)c1 (configuration not stated)	.
Cc1ccnc(-c2cccc(Cl)c2Cl)n1	.
Cc1nc(SCC(=O)Nc2cccc(F)c2)c2c(=O)n(C)c(=O)n(C)c2n1	.
Cn1c(=O)n(Cc2ccccc2F)c(=O)c2c1nc1n2CCN1c1ccccc1	.
C=CCc1ccc(OCCOc2ccc(C=O)cc2OC)c(OC)c1	.
CCSc1ccc(C(=O)O)cc1[N+](=O)[O-]	.
Cc1cc(-c2c(-c3ccccc3)ncn2CCOc2nonc2C)n[nH]1	.
NNc1ccc2c(Cl)cc(Cl)c(O)c2n1	35.0%
CC(C)NC(=O)[C@@H](C)[C@@H]1CC[C@@]2(C)CC[C@H](NC(=O)Cc3ccccc3)[C@@H](C)[C@@H]2[C@H]1O	.
Cc1cc(C)n(CC2(CNC(=O)[C@@H]3C[C@@H]4C=C[C@H]3C4)CC2)n1	.
O=C(Nc1ccc2nsnc2c1)N1CCCCCC1	.
COc1ccccc1NS(=O)(=O)c1ccc(C(C)(C)C)cc1	.
COc1cc(/C=C2\C(=O)Nc3ccc(Br)cc32)cc(OC)c1O	.
N#CSC(C#N)Cc1ccc([N+](=O)[O-])cc1 (configuration not stated)	51%
CC(=O)c1ccc(NC(=O)c2ccccc2F)cc1	.
CC(=O)NC(C)c1nc2ccccc2n1Cc1c(F)cccc1Cl (configuration not stated)	.
Cc1cc(Oc2cc(C#N)c(C#N)cc2[N+](=O)[O-])cc(C)c1Cl	39.0%
SMILES	ST2 IL33 inh
c1ccc2oc(SCc3nc4c5c6c(sc5ncn4n3)CCCC6)nc2c1	.
CC1C(=O)C(C)C(c2ccc(N(C)C)cc2)NC1c1ccc(N(C)C)cc1 (configuration not stated)	36%!
CCc1ccccc1NC(=O)C(c1ccccc1)c1ccccc1	.
CCN(CC)C(=O)CC[C@@H]1CNC(=O)[C@@H]2C[C@H](NC(=S)Nc3ccccc3)CN12	36%
CCOc1ccc(C2C(=O)c3ccccc3C2=O)cc1	.
Cc1ccccc1NC(=O)CCNC(=O)C1COc2ccccc2O1 (configuration not stated)	.
Cc1nn(C)c(Cl)c1-c1nc2c([nH]1)c(C)nn2Cc1ccccc1Cl	.
CCOC(=O)C1=C(c2ccccc2)NC(SCC(=O)OC)=C(C#N)C1c1cccnc1 (configuration not stated)	.
Cc1sc2ncc(C(=O)N3CCC4(CN(C)C(=O)O4)C3)c(=O)n2c1C (configuration not stated)	.
CNC(=O)CN1C(=O)/C(=C\c2ccc(C(F)(F)F)cc2)Sc2ccccc21	.
COc1ccccc1/C=C/C1=NC(=C\c2ccc([N+](=O)[O-])cc2)/C(=O)O1	.
Nc1ncnc2c1ncn2CCOc1ccccc1	.
CN1CCC2(CC1)CN(C(=O)c1cc(-c3ccc(O)cc3)n[nH]1)CCCN2C	.
CCN(c1ccccc1)S(=O)(=O)c1ccc(OC)c(OC)c1	.
O=C(Nc1cccc(-c2nc3cc(Cl)ccc3o2)c1)c1cc2ccccc2oc1=O	.
O=C(Nc1cccc(F)c1)C1c2ccccc2Oc2ccccc21	.
Cn1c(/C=C/c2ccc([N+](=O)[O-])o2)nc2ccc(I)cc2c1=O	.
Cc1cc(SCC(C)C)n2ncnc2n1	.
N=C1SCCN1CC(=O)c1ccc(Br)cc1	48.0%!
Cc1cc(C(F)(F)F)c(C#N)c(SCC(N)=O)n1	.
[N-]=C=C1C(=O)N(CCc2ccccc2)C(=O)C([n+]2ccccc2)C1c1ccc([N+](=O)[O-])cc1 (configuration not stated)	42%
CCCOc1ccc(-c2nc3s/c(=C\c4ccc(OC)cc4)c(=O)n3n2)cc1	.
Cc1ccc2c(c1)c1c(n2CCN2C(=O)c3ccccc3C2=O)C(=O)CCC1	.
O=C(c1ccccc1)C1CCN(S(=O)(=O)NCc2ccccc2)CC1	.
CNC(=O)c1cc2c(cn1)[nH]c1ccccc12	.
SMILES	ST2 IL33 inh
Cc1ccc(S(=O)(=O)Nc2cccc(C(=O)CC3(O)C(=O)Nc4ccccc43)c2)cc1 (configuration not stated)	.
CN(CC1CCCO1)c1nc(-c2ccc([N+](=O)[O-])cc2)cs1 (configuration not stated)	54%
c1cnc(Nc2nc(-c3ccncc3)cs2)nc1	.
Cc1cn(CC(=O)N2CCOC(CCCc3ccccc3)C2)c(=O)[nH]c1=O (configuration not stated)	.
O=[N+]([O-])c1cccc(C2NCCc3c2[nH]c2ccccc32)c1 (configuration not stated)	.
COc1ccc(Nc2cc(C)nc3c(C)c(C)ccc23)cc1OC	.
O=c1cc2oc3cc(O)c(O)cc3c(-c3ccccc3)c-2cc1O	36%
N#Cc1ccc(-c2cc(C(=O)O)c3c(ccc4ccccc43)n2)cc1	.
CCn1c(C2CCN(C(=O)c3ccc4c(c3)nnn4C)CC2)nn(C)c1=O	.
COc1ccccc1N1CCN(c2ccc([N+](=O)[O-])c3cccnc23)CC1	31%
O=[N+]([O-])c1cc2c(cc1C=Nc1ccc(O)c(-c3nc4ccccc4o3)c1)OCO2	35%
CC1=NN(c2ccc(I)cc2)C(=O)/C1=C/c1ccc(N(C)C)cc1	38%
O=[N+]([O-])c1ccc(N2CCN(CCc3ccccc3)CC2)cc1	.
CC(=O)N[C@H](C)C(=O)N(C)CC1(CO)CCC1	.
CCOc1ccccc1CN1CCN(C2CCCCCC2)CC1CCO (configuration not stated)	.
Cn1ccnc1-c1c(-c2ccccc2)ncn1CC1CNCCO1 (configuration not stated)	.
Cc1sc2ncnc(Nc3ccccc3Cl)c2c1C	.
CCOc1ccc(S(=O)(=O)NCCO)cc1	.
O=[N+]([O-])c1ccc(N2CCN(CCO)CC2)cc1	.
O=S(=O)(c1ccc(Cl)cc1)N(CCCN1CCOCC1)Cc1cccs1	.
O=C(NC1CCCC1)c1ccc2nc3ccc(Cl)cc3c(=O)n2c1	.
C=CC[C@@H]1CC=C[C@@H](C)N1C(=O)c1cc(C)nc(C)n1	.
N=C1S/C(=C\c2ccc(-c3ccc([N+](=O)[O-])cc3)o2)C(=O)N1c1nccs1	34%
O=C(O)c1cc(S(=O)(=O)N2CCCCC2)c(Cl)cc1Cl	.
COc1ccc(S(=O)(=O)N2CCCC(N3CCCC3=O)C2)c(OC)c1 (configuration not stated)	.
SMILES	ST2 IL33 inh
c1cc(CN2CCC3(CCOCC3)CC2)ccn1	.
CCOc1ccc(CN2CCCn3cncc3C2)cc1CO	.
COCCCNC(=O)c1cccn2c(=O)c3cc4ccccc4cc3nc12	30%
Cc1cccc(C)c1NC(=O)CSc1nnc(-c2ccccc2)c(-c2ccccc2)n1	.
CS(=O)(=O)N(CC(=O)Nc1ccc(C(N)=O)cc1)c1ccc(Oc2ccccc2)cc1	.
CCOc1ccc(C2CC(=O)N3CN(C4CCCCC4)CSC3=C2C#N)cc1 (configuration not stated)	.
